# Source: PubChem (National Center for Advancing Translational Sciences (NCATS))
# In the library only some 10% were active in any assay of this set; here they are far more common.
# HPGD block: HPGD (human) dehydrogenase inhibition; P15428; purified HPGD, NADH fluorescence kinetic, PGE2 substrate; Potency, µM, most hits filed as inhibitors; 150,000 compounds, 4.3% hits; active = well fitted inhibition curve with a large enough effect, not every such curve was filed as active; inconclusive = small, poorly fitted or top-dose-only effect, or another doubt; inactive = no such curve, though single readings can be large or run the other way
#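 NADH formation kinetics: reaction with 30 uM PGE2 and 1 mM NAD+ (final), 20 nM enzyme, Tris-HCl pH 8 with Tween 20, after 15 min compound preincubation at room temperature. Fluorescence change, last versus first of five reads.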
# ALDH1A1 inh: inhibitors of human aldehyde dehydrogenase 1A1; Purified ALDH1A1, NADH fluorescence, propionaldehyde substrate; Potency, µM (highest dose often 75.3 µM), hits mostly inhibitors; 220,000 compounds, 7.3% hits; active = well fitted inhibition curve with a large enough effect, not every such curve was filed as active; inconclusive = small, poorly fitted or top-dose-only effect, or another doubt; inactive = no such curve, though single readings can be large or run the other way
# GLA spleen mod: alpha-galactosidase A (human) modulation | P06280 | human spleen homogenate, 4MU-alpha-Gal fluorescence, 40 min | Potency, µM (titrated, usually from 80 µM), most hits filed as inhibitors | 240,000 compounds, 0.008% hits | AID 2107
#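 Fluorogenic readout (Ex 365/Em 440 nm) of 4-methylumbelliferone released from 1 mM 4-MU-alpha-galactoside by spleen homogenate, 40 min at 37C, pH 5.0. Data normalized to no-enzyme and enzyme controls; Hill-equation AC50 from compound titrations.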
# ALOX12 inhib: blocks human 12-lipoxygenase activity; Potency, µM (titrated, usually from 57.1 µM), hits mostly inhibitors; AID 1452; purified 12-hLO, xylenol orange hydroperoxide absorbance; P18054; 150,000 compounds, 0.12% hits; also: nearly all actives have a fitted effect of over 55% in size
#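 Xylenol orange chromogenic assay: hydroperoxide from 12hLO oxidises Fe(II), giving red-shifted Fe(III)-XO absorbance. Conditions: 150 nM enzyme, 40 uM arachidonic acid, 25 mM Hepes pH 7.0, 0.01% Triton X-100, 30 min, room temperature.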
# GLA inh pH 4.5: alpha-galactosidase A (human) inhibition, pH 4.5; 230,000 tested, under 10 active; purified enzyme, 4-MU-alpha-Gal fluorescence, pH 4.5; activity change, negative = inhibition, % at 105 µM; P06280
# Target sequence (P06280 whole entry, looked up): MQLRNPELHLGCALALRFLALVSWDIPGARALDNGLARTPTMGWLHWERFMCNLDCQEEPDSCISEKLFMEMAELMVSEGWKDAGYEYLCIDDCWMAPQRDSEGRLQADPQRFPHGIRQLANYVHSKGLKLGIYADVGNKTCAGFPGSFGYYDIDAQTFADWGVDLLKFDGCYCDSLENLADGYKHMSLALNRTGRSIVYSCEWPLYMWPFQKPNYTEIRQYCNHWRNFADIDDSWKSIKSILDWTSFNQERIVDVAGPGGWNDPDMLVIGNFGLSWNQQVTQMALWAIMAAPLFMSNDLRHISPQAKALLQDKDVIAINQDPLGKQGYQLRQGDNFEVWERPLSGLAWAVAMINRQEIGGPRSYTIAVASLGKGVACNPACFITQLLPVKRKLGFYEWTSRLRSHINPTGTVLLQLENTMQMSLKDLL
# PNC inhibitor: perinucleolar compartment assembly inhibition; PC3M PTB-GFP, PNC prevalence imaging, 16 h; hits give low values; activity change (PNC), negative = inhibition, % at 10 µM; 140,000 compounds, 3.1% hits; AID 2417;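 active = readout at or below -70, meaning at least 70% loss of cells showing the perinucleolar compartment, a nuclear body marking cancer cells; inconclusive = readout between -30 and a set limit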
#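 PC3M cells stably expressing PTB-GFP, 750–1000 cells/well, treated 16 h at 37 °C with compound (23 nl of library stock), in duplicate. After paraformaldehyde fixation and Hoechst stain, imaged at 20x; PNC prevalence scored by image analysis.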
# A number is an active result; 0 = inactive; ? = inconclusive; - = no result given; [ ] = dose if it differs, or a comment. Unless noted, calls follow the shape of the dose curve; as a rule, active = well fitted curve in the direction sought with a large enough effect; inconclusive = small, poorly fitted or top-dose-only effect, or another doubt; inactive = no such curve, though single readings can be large; an effect the other way counts as inactive or inconclusive.
SMILES,HPGD block,ALDH1A1 inh,GLA spleen mod,ALOX12 inhib,GLA inh pH 4.5,PNC inhibitor
O=C(c1cc(C2CC2)on1)N1CCN(c2ccccc2)CC1,0,28µM,0,0,0,0
Nc1ccc(O)cc1C(=O)OCC(=O)C12CC3CC(CC(C3)C1)C2,?,?,0,?,0,?
O=C(COC(=O)c1ccccc1NC(=O)c1ccccc1)c1ccc([N+](=O)[O-])cc1,0,8.91µM,0,0,0,0
COc1cc(C(=O)Nc2ccc(S(=O)(=O)Nc3ncccn3)cc2)c([N+](=O)[O-])cc1OC,-,0,0,-,0,-
O=C(Nc1nc2ccccc2s1)C1CCCO1 (centres undefined),0,0,0,0,0,?
Cc1ccc(OC(=O)COc2ccccc2C)c(-n2nc3ccccc3n2)c1,?,32µM,0,0,0,0
CCN=C1S/C(=C\c2cc(OCC)c(O)cc2Br)C(=O)N1CC,0,0.89µM,0,0,0,?
Cn1c(-c2sc3cc(C(F)(F)F)cnc3c2-c2cccs2)n[nH]c1=S,-,?,0,-,0,-
CCS(=O)(=O)N1CCC(C(=O)O)CC1,-,0,0,-,0,-
CC(C)CCCCCCNC(=S)Nc1ccc(S(=O)(=O)N2CCOCC2)cc1,0,?,0,0,0,?
CCN1CN(Cc2ccco2)CNC1=S,0,0,0,0,0,-81.9
Cc1cc(C)c(Nc2cc(S(=O)(=O)O)c(N)c3c2C(=O)c2ccccc2C3=O)c(C)c1,?,25µM,0,0,0,0
COc1ccc(-n2c(Cc3cccn3C)nnc2SCC(=O)Nc2ccc3c(c2)OCO3)cc1,0,14µM,0,0,0,0
COc1oc(=O)c2cc(N)ccc2c1Cl,-,-,0,-,-,-
CCc1ccc(NC(=O)C(=O)N/N=C(\C)CC(=O)NCc2ccc(Cl)cc2)cc1,-,?,0,-,0,-
CC(NC(=O)NC(N)=O)(C(F)(F)F)C(F)(F)F,0,0,0,0,0,-109
CCOC(=O)CSc1nc2cc3c(cc2cc1C)OCO3,-,0,0,-,0,-
O=C(Nc1ccc2c(c1)OCCO2)c1ccc(Cl)c(S(=O)(=O)N2CCOCC2)c1,0,5.01µM,0,0,0,0
Cc1ccc(N=Nc2c(C)[nH]n(C(N)=S)c2=O)cc1,-,?,0,-,0,-
COC(=O)c1ccc(C(NC(=O)c2ccco2)[C@]2(C)C[C@H]2C2CCCCC2)cc1 (some centres undefined),0,3.55µM,0,0,0,-
CCSC(=Nc1ccccc1)Nc1ccccc1,-,0,0,-,0,-
Nc1nc(-c2cccnc2)cc(-c2cc(-c3cccnc3)nc(N)n2)n1,0,0[13.5 µM],-,0[11.4 µM],-,-
CCCc1cc(N2CCCC(C(=O)NCc3ccc4c(c3)OCO4)C2)n2ncnc2n1 (centres undefined),0,0,0,0,0,?
O=C(Nc1ccc(S(=O)(=O)N2CCOCC2)cc1)c1ccc2c(c1)OCO2,-,-,0,-,0,-
O=C(CSc1nc2[nH]ncc2c(=O)n1-c1ccccc1Br)NCc1ccccc1Cl,-,12.6µM,0,-,0,-
SMILES,HPGD block,ALDH1A1 inh,GLA spleen mod,ALOX12 inhib,GLA inh pH 4.5,PNC inhibitor
CN1CCN(Cc2nc3cccc4c3c([n+]2[O-])-c2ccccc2-4)CC1,0,0[13.5 µM],-,0[11.4 µM],-,-
CC(C)CC(NC(=O)C(COC(C)(C)C)NC(=O)C(Cc1ccc(O)cc1)NC(=O)C(CO)NC(=O)C(Cc1c[nH]c2ccccc12)NC(=O)C(Cc1cnc[nH]1)NC(=O)C1CCC(=O)N1)C(=O)NC(CCCN=C(N)N)C(=O)N1CCCC1C(=O)NNC(N)=O (centres undefined),-,-,0,-,-,-
O=C(Cn1nnc(-c2ccccc2-n2cnnn2)n1)c1ccccc1,0,13µM,0,0,0,?
CO[C@H]1C[C@@H]2CC[C@@H](C)[C@@](O)(O2)C(=O)C(=O)N2CCCC[C@H]2C(=O)O[C@H]([C@H](C)C[C@@H]2CC[C@@H](O)[C@H](OC)C2)CC(=O)[C@H](C)C=C(C)[C@@H](O)[C@@H](OC)C(=O)[C@H](C)C[C@H](C)C=CC=CC=C1C,-,-,0,-,0,-
NC(=O)NCCC1=CCCCC1,0,0,0,0,0,0
CCCC(=O)Nc1ccc(OCC(=O)OC)cc1,0,0,0,0,0,0
CCN(CC)S(=O)(=O)c1cccc(C(=O)Oc2cccc(NC(=O)c3cccs3)c2)c1,0,0,0,0,0,-108
CS(=O)(=O)c1ncc(Cl)c(C(=O)Nc2ccc(N3CCOCC3)cc2)n1,0,10µM,0,0,0,0
C/C(=N\NC(=O)c1cccnc1)c1ccc(OC2OCCOC2Oc2ccc(/C(C)=N/NC(=O)c3cccnc3)cc2)cc1 (centres undefined),-,0,0,-,0,-
COC(=O)c1ccccc1O,0,0,0,0,-,-
